In PubChem BioAssay:
For some of these results: Results with a measured potency or affinity are listed apart. Calls of active or inactive are those of the source. Unless noted, the rule behind the calls is not given here.

Tests used:
[1] = antimalarial activity against Dd2 strain (AID 2302;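 active = growth inhibition above 50% at the single 2 µM test dose, taken to imply half-maximal potency below 2 µM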;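 note: 0% = DMSO untreated growth and 100% = chloroquine plus artemisinin killed control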); details: P. falciparum Dd2 in RBCs, LDH growth readout, 72 h; at 2 µM; stronger effect = higher value
[2] = HepG2 cytotoxicity, primary screen, cytotoxicity control for P. falciparum antimalarial project, cell-based, ATP luminescence (AID 2303;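 active = inhibition above 50%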;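 note: 0% = DMSO wells and 100% = digitonin-killed cells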); details: HepG2 viability, 24-48 h, at 10 µM, stronger effect = higher value
[3] = molecular target: L-lactate dehydrogenase (Plasmodium falciparum (isolate CDC / Honduras)) (UniProt Q27743); experiment: PfLDH activity inhibition – cell lysate, 3D7 strain, counter-screen for P. falciparum growth inhibition project (AID 2304);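 note: 0% = vehicle and 100% = reference inhibitor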; details: P. falciparum 3D7 crude extract, LDH APAD/NBT absorbance; at 2 µM; stronger effect = higher value
[4] = inhibition of 3D7 malaria parasite growth – strain 3D7 (AID 2306);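 note: 0% = DMSO wells and 100% = chloroquine plus artemisinin control wells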; details: P. falciparum 3D7 erythrocytic growth, LDH absorbance, 72 h; at 2 µM; stronger effect = higher value
[5] = molecular target: Calcium-dependent protein kinase 1 (Plasmodium falciparum (isolate 3D7)) (UniProt P62344); experiment: PfCDPK1 kinase inhibitors, biochemical, TCAMS library (AID 1159585; cut-off not given, nearly all actives have IC50 up to about 0.98 µM;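 note: inhibitors leave more ATP so luminescence rises with inhibition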); details: recombinant PfCDPK1, Kinase-Glo ATP depletion luminescence
[6] = molecular target: Plasmodium falciparum protein kinase 6 (PK6, PF3D7_1337100) (UniProt Q8IDW1); experiment: PfPK6 kinase inhibitors, biochemical, TCAMS library (AID 1159586); details: recombinant PfPK6, Kinase-Glo ATP depletion luminescence
[7] = molecular target: Protein kinase 7 (PK7), Plasmodium falciparum 3D7 (PF3D7_0213400) (UniProt Q7YTF7); experiment: inhibition of Plasmodium PK7 catalytic activity – biochemical, TCAMS antimalarial set, Kinase-Glo luminescence (AID 1159587); details: recombinant PfPK7, Kinase-Glo ATP depletion luminescence
[8] = molecular target: Calcium-dependent protein kinase 4 (Plasmodium falciparum (isolate 3D7)) (UniProt Q8IBS5); experiment: PfCDPK4 kinase inhibitors, biochemical, TCAMS library (AID 1159588; cut-off not given, nearly all actives have IC50 up to about 0.91 µM); details: recombinant PfCDPK4, Kinase-Glo ATP depletion luminescence
Chain of Calcium-dependent protein kinase 4 (Plasmodium falciparum (isolate 3D7)) (Q8IBS5 whole entry, looked up): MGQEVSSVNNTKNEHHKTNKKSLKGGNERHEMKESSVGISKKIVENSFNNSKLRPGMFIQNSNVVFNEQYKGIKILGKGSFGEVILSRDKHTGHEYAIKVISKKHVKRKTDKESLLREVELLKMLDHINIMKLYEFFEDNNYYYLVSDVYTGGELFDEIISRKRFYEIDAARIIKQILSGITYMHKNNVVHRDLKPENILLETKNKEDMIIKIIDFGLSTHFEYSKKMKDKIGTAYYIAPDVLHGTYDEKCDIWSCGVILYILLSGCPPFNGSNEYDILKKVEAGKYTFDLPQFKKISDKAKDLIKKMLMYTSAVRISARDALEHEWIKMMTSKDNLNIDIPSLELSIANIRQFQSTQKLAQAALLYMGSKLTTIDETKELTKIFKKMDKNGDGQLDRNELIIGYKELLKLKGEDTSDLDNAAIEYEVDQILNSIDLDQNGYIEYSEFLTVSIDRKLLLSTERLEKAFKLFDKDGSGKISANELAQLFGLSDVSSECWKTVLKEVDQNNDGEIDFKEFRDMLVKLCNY

Chain of Plasmodium falciparum protein kinase 6 (PK6, PF3D7_1337100) (Q8IDW1 1-305): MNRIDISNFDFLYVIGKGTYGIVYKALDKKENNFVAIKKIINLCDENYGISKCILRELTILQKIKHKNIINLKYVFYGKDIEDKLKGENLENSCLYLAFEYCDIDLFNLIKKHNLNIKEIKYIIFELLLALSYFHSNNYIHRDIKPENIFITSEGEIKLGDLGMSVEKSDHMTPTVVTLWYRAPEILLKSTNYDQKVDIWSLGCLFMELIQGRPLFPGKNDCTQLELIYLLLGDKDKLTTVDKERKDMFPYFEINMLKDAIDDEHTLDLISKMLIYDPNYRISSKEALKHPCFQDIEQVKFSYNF
Chain of L-lactate dehydrogenase (Plasmodium falciparum (isolate CDC / Honduras)) (Q27743 whole entry, looked up): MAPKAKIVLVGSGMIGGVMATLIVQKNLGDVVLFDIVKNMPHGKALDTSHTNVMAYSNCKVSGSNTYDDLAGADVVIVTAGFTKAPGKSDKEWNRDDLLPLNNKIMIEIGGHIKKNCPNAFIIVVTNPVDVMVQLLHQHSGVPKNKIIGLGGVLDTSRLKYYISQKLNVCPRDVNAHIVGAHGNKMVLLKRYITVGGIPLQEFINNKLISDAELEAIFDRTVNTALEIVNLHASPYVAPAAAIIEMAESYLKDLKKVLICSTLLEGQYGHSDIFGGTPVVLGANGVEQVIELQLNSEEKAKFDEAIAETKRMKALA
Chain of Protein kinase 7 (PK7), Plasmodium falciparum 3D7 (PF3D7_0213400) (Q7YTF7 1-343): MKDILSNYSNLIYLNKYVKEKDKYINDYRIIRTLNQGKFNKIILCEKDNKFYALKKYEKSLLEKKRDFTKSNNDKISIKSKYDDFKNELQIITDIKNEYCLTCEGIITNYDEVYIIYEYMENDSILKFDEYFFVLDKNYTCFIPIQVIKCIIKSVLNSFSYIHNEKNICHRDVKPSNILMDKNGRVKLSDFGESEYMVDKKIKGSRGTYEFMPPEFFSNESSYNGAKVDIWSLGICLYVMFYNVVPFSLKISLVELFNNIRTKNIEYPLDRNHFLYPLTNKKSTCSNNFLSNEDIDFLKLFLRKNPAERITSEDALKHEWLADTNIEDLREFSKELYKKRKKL
Chain of Calcium-dependent protein kinase 1 (Plasmodium falciparum (isolate 3D7)) (P62344 whole entry, looked up): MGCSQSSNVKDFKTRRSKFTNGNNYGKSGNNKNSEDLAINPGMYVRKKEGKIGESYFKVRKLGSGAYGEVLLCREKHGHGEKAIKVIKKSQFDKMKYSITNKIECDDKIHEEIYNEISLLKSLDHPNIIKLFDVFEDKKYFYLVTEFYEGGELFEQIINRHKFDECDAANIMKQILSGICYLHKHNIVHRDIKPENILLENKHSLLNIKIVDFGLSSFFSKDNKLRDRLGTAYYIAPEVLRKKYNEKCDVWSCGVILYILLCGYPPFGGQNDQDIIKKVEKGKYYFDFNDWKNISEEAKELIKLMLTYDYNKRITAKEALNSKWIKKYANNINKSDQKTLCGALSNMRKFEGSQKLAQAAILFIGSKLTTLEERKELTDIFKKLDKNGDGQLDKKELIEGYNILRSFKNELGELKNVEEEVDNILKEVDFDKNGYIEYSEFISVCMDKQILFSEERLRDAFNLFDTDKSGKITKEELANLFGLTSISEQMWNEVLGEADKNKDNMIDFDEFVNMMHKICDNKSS

O=C(/C=C/c1ccc(C(F)(F)F)cc1)NCCCCCN1CCCN(C(=O)Nc2cccc(Cl)c2)CC1
active: growth inhibition [4] 92%
inactive: growth inhibition [1] 3% | inhibition [2] 16% | inhibition [3] 3% | outcome [5] | outcome [6] | outcome [7] | outcome [8]

COc1cc(NC(=O)/C=C/c2cc(F)cc(F)c2F)cc(OCCN2CCC3(CC2)OCCO3)c1
inactive: growth inhibition [1] 26% | inhibition [2] 17% | inhibition [3] -3% | outcome [5] | outcome [6] | outcome [7] | outcome [8]
active: growth inhibition [4] 98%

N#Cc1cc(C(=O)Nc2ccccc2)c(N)nc1SCC(=O)NC(c1ccccc1)c1cccs1 (centres undefined)
inactive: inhibition [2] 34% | inhibition [3] -1% | outcome [5] | outcome [6] | outcome [7] | outcome [8]
active: growth inhibition [1] 100% | growth inhibition [4] 98%

O=C(Cc1cc(F)cc(F)c1)NC1CCN(c2ccnc3cc(Cl)ccc23)C1 (centres undefined)
active: growth inhibition [1] 101% | growth inhibition [4] 82%
inactive: inhibition [2] 13% | inhibition [3] 0% | outcome [5] | outcome [6] | outcome [7] | outcome [8]

Cc1cc(N[C@@H](CC(C)C)C(=O)NCCc2ccccc2)nc(Nc2ccccc2)n1
active: growth inhibition [4] 100%
inactive: growth inhibition [1] 38% | inhibition [2] 1% | inhibition [3] 1% | outcome [5] | outcome [6] | outcome [7] | outcome [8]

O=C(Nc1ccc(-c2ccc(-c3nc4ccc(C(F)(F)F)cc4[nH]3)s2)cc1)c1ccoc1
inactive: inhibition [2] 9% | inhibition [3] 3% | outcome [5] | outcome [6] | outcome [7] | outcome [8]
active: growth inhibition [1] 54% | growth inhibition [4] 94%

O=[N+]([O-])c1cccc(CNC2CCN(Cc3ccc(-c4ccccc4)cc3)CC2)c1
inactive: inhibition [2] 25% | inhibition [3] 1% | outcome [5] | outcome [6] | outcome [7] | outcome [8]
active: growth inhibition [1] 96% | growth inhibition [4] 100%

CC(C)OCCCNC(=O)c1nc(-c2cccc(C(F)(F)F)c2)sc1C(C)C
active: growth inhibition [4] 94%
inactive: growth inhibition [1] 34% | inhibition [2] -7% | inhibition [3] -8% | outcome [5] | outcome [6] | outcome [7] | outcome [8]

Fc1ccc2nc(-c3ccc(-c4cccc(CN5CCC(CCN6CCCCC6)CC5)c4)cc3)[nH]c2c1
active: growth inhibition [1] 100% | inhibition [2] 96% | growth inhibition [4] 101%
inactive: inhibition [3] 5% | outcome [5] | outcome [6] | outcome [7] | outcome [8]

C=CCNC(=O)C(C)c1ccc2cc(OC)ccc2c1 (centres undefined)
inactive: inhibition [2] 4% | inhibition [3] 1% | outcome [5] | outcome [6] | outcome [7] | outcome [8]
active: growth inhibition [1] 90% | growth inhibition [4] 92%

CCOc1cccc(C(=O)Nc2nonc2-c2ccc(OC)c(OC)c2)c1
active: growth inhibition [1] 95% | growth inhibition [4] 92%
inactive: inhibition [2] 11% | inhibition [3] 4% | outcome [5] | outcome [6] | outcome [7] | outcome [8]

CCN(CC)CCN(Cc1ccc(-c2ccc(C(F)(F)F)cc2)cc1)C(=O)c1ccc(-c2ccc(C#N)cc2)cc1
active: growth inhibition [4] 89%
inactive: growth inhibition [1] 31% | inhibition [2] 38% | inhibition [3] -5% | outcome [5] | outcome [6] | outcome [7] | outcome [8]

CN(CCN1CCC(c2c[nH]c3ccccc23)CC1)c1ccc(-c2nc3cc(Cl)c(Cl)cc3[nH]2)cc1
active: growth inhibition [1] 101% | growth inhibition [4] 101%
inactive: inhibition [2] 22% | inhibition [3] -1% | outcome [5] | outcome [6] | outcome [7] | outcome [8]

CCCCCOc1c(CCC)cc(Cc2cnc(N)nc2N)cc1CCC
active: inhibition [2] 58% | growth inhibition [4] 94%
inactive: growth inhibition [1] -3% | inhibition [3] -2% | outcome [5] | outcome [6] | outcome [7] | outcome [8]

CC(C)CC(C)NC(=O)C1Cc2c([nH]c3cc(Cl)ccc23)C2(CCN(CCc3ccccc3)CC2)N1 (centres undefined)
active: growth inhibition [1] 65% | growth inhibition [4] 95%
inactive: inhibition [2] 15% | inhibition [3] -1% | outcome [5] | outcome [6] | outcome [7] | outcome [8]

CCn1cc(C=C2Oc3c(ccc(O)c3CN3CCCCC3C)C2=O)c2ccccc21 (centres undefined)
inactive: inhibition [2] -6% | inhibition [3] 6% | outcome [5] | outcome [6] | outcome [7] | outcome [8]
active: growth inhibition [1] 80% | growth inhibition [4] 94%

COc1ccc2c(NN=Cc3c(OC)ccc4ccccc34)cc(C)nc2c1
inactive: inhibition [2] 7% | inhibition [3] 2% | outcome [5] | outcome [6] | outcome [7] | outcome [8]
active: growth inhibition [1] 85% | growth inhibition [4] 102%

COc1cccc(-c2cc(C(F)(F)F)n3ncc(C(=O)Nc4cc(C)ccc4O)c3n2)c1
active: growth inhibition [1] 99% | growth inhibition [4] 98%
inactive: inhibition [2] -4% | inhibition [3] 3% | outcome [5] | outcome [6] | outcome [7] | outcome [8]

CC(C)c1cc2c(cc1O)C(Cc1ccccc1Cl)N(C)CC2 (centres undefined)
active: growth inhibition [4] 97%
inactive: growth inhibition [1] 33% | inhibition [2] -7% | inhibition [3] -4% | outcome [5] | outcome [6] | outcome [7] | outcome [8]

Cc1ccccc1C1CCN(C2CCC(NC(=O)c3csc(-c4cccc(Cl)c4)n3)CC2)CC1 (centres undefined)
inactive: growth inhibition [1] 42% | inhibition [2] 33% | inhibition [3] 3% | outcome [5] | outcome [6] | outcome [7] | outcome [8]
active: growth inhibition [4] 85%

Cc1cc(OCCCNc2nc(NCCc3ccc(O)cc3)nc(N3CCNCC3)n2)c(Cl)c(C)c1Cl
inactive: growth inhibition [1] 8% | inhibition [3] 5% | outcome [5] | outcome [6] | outcome [7] | outcome [8]
active: inhibition [2] 54% | growth inhibition [4] 99%

Cc1ccnc(NC(c2ccc(Cl)c([N+](=O)[O-])c2)c2ccc3cccnc3c2O)c1 (centres undefined)
active: growth inhibition [1] 57% | growth inhibition [4] 89%
inactive: inhibition [2] 47% | inhibition [3] 6% | outcome [5] | outcome [6] | outcome [7] | outcome [8]

CCNc1cc(C(=O)N[C@@H](Cc2ccccc2)[C@H](O)CNC(C)CCCC(C)C)cc(N2CCCS2(=O)=O)c1 (some centres undefined)
active: growth inhibition [1] 98% | growth inhibition [4] 99%
inactive: inhibition [2] 2% | inhibition [3] 5% | outcome [5] | outcome [6] | outcome [7] | outcome [8]
